Source: PubChem BioAssay
The entries come from a sample that favours hits as a whole.
U2OS ROS induce: inducers of reactive oxygen species in cancer cells; 2% of 46,000 active; ROS induction (% of piperlongumine), % at 10 µM; U2OS ROS induction, H2DCF-DA fluorescence; AID 624156; in the data active = ROS induction above about 79%, passing the limit was not always enough;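 also: 0% = DMSO vehicle median and 100% = reference compound median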
The depositor's hits bear a star.

SMILES	U2OS ROS induce
Cc1ccc(S(=O)(=O)Nc2cccc3c2O[C@@H](CN(C)C(=O)Nc2ccc(C(F)(F)F)cc2)[C@@H](C)CN([C@H](C)CO)C3=O)cc1	8.5
C[C@H]1CN([C@@H](C)CO)C(=O)c2cccc(NC(=O)C3CC3)c2O[C@@H]1CN(C)Cc1ccc(Oc2ccccc2)cc1	93.8*
C[C@H](CO)N1C[C@H](C)[C@@H](CN(C)S(=O)(=O)c2ccc(F)cc2)Oc2ccc(NC(=O)Nc3ccc(F)cc3)cc2C1=O	5.3
CCOC(=O)c1ccc(Nc2ncnc3ccccc23)cc1	-9.7
CCC(C)[C@H](NC(=O)c1ccco1)C(=O)O (stereo partly specified)	-7.5
Cc1noc(C)c1NC(=O)Nc1ccc2c(c1)C(=O)N([C@H](C)CO)C[C@H](C)[C@@H](CN(C)C(=O)Nc1ccc3c(c1)OCO3)OCCCC[C@@H](C)O2	-1.5
C[C@@H]1CN([C@@H](C)CO)C(=O)Cc2cc(NS(=O)(=O)c3ccccc3)ccc2O[C@@H]1CN(C)C(=O)Nc1cccc2ccccc12	-3.2
C[C@H]1CN([C@@H](C)CO)C(=O)c2cccc(NC(=O)CCCCCC(=O)Nc3ccccc3N)c2O[C@@H]1CN(C)Cc1ccc(-c2ccccc2)cc1	90.6*
CCOC(=O)c1cnc2c(-c3ccccc3)cnn2c1C	45.2
CC(C)NC(=O)N(C)C[C@@H]1Oc2c(NS(=O)(=O)c3ccc(F)cc3)cccc2C(=O)N([C@H](C)CO)C[C@@H]1C	-4.6
COc1ccc(S(=O)(=O)N2CCOCC2)cc1C(=O)Nc1ccc(S(=O)(=O)C(F)F)cc1	10.8
O=C(NCc1ccccn1)c1cc2nc(-c3ccccc3)cc(-c3ccccc3)n2n1	141.4*
O=C(O)CCC(=O)N1N=C(c2c(-c3ccccc3)c3cc(Cl)ccc3[nH]c2=O)CC1c1ccccc1 (stereo unspecified)	-6.6
C[C@H](CO)N1C[C@H](C)[C@H](CN(C)Cc2ccc(C(=O)Nc3ccccc3N)cc2)Oc2ccc(NC(=O)Cn3cnnn3)cc2CC1=O	4.8
C[C@@H]1CN([C@H](C)CO)C(=O)c2cccc(NC(=O)C3CC3)c2O[C@@H]1CN(C)Cc1ccc(-c2ccccc2)cc1	5.0
C[C@@H]1CN([C@@H](C)CO)C(=O)Cc2cc(NC(=O)NC3CCCCC3)ccc2O[C@@H]1CN(C)Cc1ccccc1	27.8
COc1ccc(S(=O)(=O)N(C)C[C@@H]2Oc3ccc(NC(=O)CCCCCC(=O)Nc4ccccc4N)cc3C(=O)N([C@@H](C)CO)C[C@@H]2C)cc1	16.0
C[C@@H]1CN([C@@H](C)CO)C(=O)c2cccc(NC(=O)C3CC3)c2O[C@@H]1CN(C)Cc1ccc(Oc2ccccc2)cc1	10.7
C[C@@H]1CN([C@@H](C)CO)C(=O)c2cc(NC(=O)Cn3cnnn3)ccc2O[C@@H]1CN(C)Cc1ccccc1	-0.8
CC(=O)N1N=C(c2c(-c3ccccc3)c3cc(Cl)ccc3[nH]c2=O)CC1c1ccco1 (stereo unspecified)	109.0*
Cc1ccc(C(=O)CSc2nc(C)nc3sc(C)c(C)c23)cc1	119.5*
COc1ccc2c(c1)OC/C(=C\c1ccc(OC)c(O)c1)C2=O	70.3
Cc1ccccc1N1C(=O)NC(=O)/C(=C\C=C\c2ccco2)C1=O	-4.6
C[C@H]1CN([C@@H](C)CO)C(=O)Cc2cc(NS(=O)(=O)c3cn(C)cn3)ccc2O[C@H]1CN(C)S(=O)(=O)c1cn(C)cn1	-5.1
Cc1cc2nnc(SCC(=O)c3cc(C)n(Cc4ccccc4)c3C)n2c2ccccc12	20.3
SMILES	U2OS ROS induce
C[C@@H]1CN([C@H](C)CO)C(=O)Cc2cc(NC(=O)NC3CCCCC3)ccc2O[C@@H]1CN(C)Cc1ccc(Oc2ccccc2)cc1	130.9*
Cn1c(S(=O)(=O)CC(N)=O)nc2ccccc21	-6.0
C[C@@H]1CN([C@@H](C)CO)C(=O)c2cccc(NC(=O)c3ccncc3)c2O[C@H]1CN(C)C(=O)Nc1ccc2c(c1)OCO2	-12.2
C[C@H]1CN([C@@H](C)CO)C(=O)Cc2cc(NS(=O)(=O)c3ccccc3)ccc2O[C@H]1CN(C)S(=O)(=O)c1ccc(F)cc1	6.6
C[C@H](CO)N1C[C@H](C)[C@H](CN(C)S(=O)(=O)c2ccc(-c3ccccc3)cc2)OCc2cnnn2CCCC1=O	13.7
CNC[C@@H]1Oc2ccc(NS(=O)(=O)c3ccccc3)cc2C(=O)N([C@@H](C)CO)C[C@H]1C	-0.2
C[C@@H]1CN([C@@H](C)CO)C(=O)Cc2cc(NC(=O)Nc3cccc4ccccc34)ccc2O[C@@H]1CN(C)C(=O)Nc1ccc(C(F)(F)F)cc1	161.9*
C[C@@H]1CN([C@H](C)CO)C(=O)CCCn2cc(nn2)CO[C@@H]1CN(C)C(=O)Nc1cccc(Oc2ccccn2)c1	-13.1
CCn1c(SCC(=O)Nc2ccc(Cl)cc2Cl)nnc1-c1cc(Br)ccc1O	-15.6
C[C@H]1CN([C@@H](C)CO)C(=O)c2cccc(NC(=O)c3ccc(-c4nccs4)cc3)c2O[C@H]1CN(C)Cc1ccc(Oc2ccccc2)cc1	37.7
Cc1ccc(SCc2cc(=O)[nH]c(Nc3nc(C)c4ccccc4n3)n2)cc1	-13.7
COc1ccc(NC(=O)Nc2ccc3c(c2)C(=O)N([C@H](C)CO)C[C@H](C)[C@H](CN(C)S(=O)(=O)c2cn(C)cn2)O3)cc1	-5.8
